Data published in PubChem BioAssay (NCATS).
Values joined by “and” are separate entries in the source; they are usually repeats but may differ in a detail not shown here. Identical values can stand only once. Records with an inconclusive call do not appear. The source holds several records for some structures; these can differ, active in one and inactive in another. Active and inactive are the calls of the source. Calls follow the shape of the dose curve; as a rule, active = well fitted curve in the direction sought with a large enough effect; inconclusive = small, poorly fitted or top-dose-only effect, or another doubt; inactive = no such curve, though single readings can be large; an effect the other way counts as inactive or inconclusive.

What was measured:
SC27B = assay: qHTS profiling for inhibitors of Plasmodium falciparum proliferation (AID 504749);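 also: 0% = DMSO vehicle and full inhibition = artemisinin control; nearly all actives have a fitted effect of over 60% in size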; details: P. falciparum in erythrocytes, SYBR Green DNA, 72 h; series mostly up to 28.7 µM
Procedure, shortened: (§1)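 Infected RBCs, 0.3% parasitemia/2.5% Hct final; cpd 72 h, 37 C, 5% CO2; lysis buffer with saponin/triton/SYBR Green I, o/n RT dark; FI 485/535; norm. to artemisinin (0.29 uM) and DMSO.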

TAB109 = assay: as above; details: P. falciparum in erythrocytes, SYBR Green DNA, 72 h; series mostly up to 28.7 µM
Procedure, shortened: as §1

TAB113 = assay: as above; details: P. falciparum in erythrocytes, SYBR Green DNA, 72 h; series mostly up to 28.7 µM
Procedure, shortened: as §1

TAB165 = assay: as above; details: P. falciparum in erythrocytes, SYBR Green DNA, 72 h; series mostly up to 28.7 µM
Procedure, shortened: as §1

W2 = assay: as above; details: P. falciparum in erythrocytes, SYBR Green DNA, 72 h; series mostly up to 28.7 µM
Procedure, shortened: as §1

CRL-7250 = normal cell line; assay: Cytotoxic Profiling of Annotated Libraries Using Quantitative High-Throughput Screening (AID 1296008); details: Five cell lines viability, CellTiter-Glo ATP luminescence, 48-72 h; max response: stronger effect = lower value; also: nearly all actives have a fitted effect of over 60% in size; also: potency is read from the fitted curve at half-maximal effect; as to max response: % is scaled to controls: 0 for no effect and ±100 for the full control effect
Procedure, shortened: (§2)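 Cytotoxicity was measured as CellTiter-Glo ATP luminescence, read after 10 min at room temperature. Compound treatment of the cells lasted 48 or 72 hr at 37 degrees Celsius in a qHTS format.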

HEK293 = assay: as above; details: Five cell lines viability, CellTiter-Glo ATP luminescence, 48-72 h; max response: stronger effect = lower value
Procedure, shortened: as §2

HaCat [1] = assay: as above; details: Five cell lines viability, CellTiter-Glo ATP luminescence, 48-72 h; max response: stronger effect = lower value
Procedure, shortened: as §2

KB-3-1 = assay: as above; details: Five cell lines viability, CellTiter-Glo ATP luminescence, 48-72 h; max response: stronger effect = lower value
Procedure, shortened: as §2

NIH3T3 [2] = assay: as above; details: Five cell lines viability, CellTiter-Glo ATP luminescence, 48-72 h; max response: stronger effect = lower value
Procedure, shortened: as §2

HACAT [3] = assay: qHTS assay to identify novel small-molecules to repurpose for Merkel cell carcinoma treatment (AID 1296009); details: MCC and control cell lines, CellTiter-Glo viability, 72 h; series mostly up to 44.8 µM; also: nearly all actives have a fitted effect of over 60% in size
Procedure, shortened: (§3)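 72 hr, 37 degree celsius; NPC 8-pt / MIPE 11-pt dose response; compound pinned in DMSO; CellTiter-Glo, 10 min RT, luminescence; normalized to no-cell and DMSO controls.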

MCC-13 = assay: as above; details: MCC and control cell lines, CellTiter-Glo viability, 72 h; series mostly up to 46 µM
Procedure, shortened: as §3

MCC-26 = assay: as above; details: MCC and control cell lines, CellTiter-Glo viability, 72 h; series mostly up to 46 µM
Procedure, shortened: as §3

MKL-1 = assay: as above; details: MCC and control cell lines, CellTiter-Glo viability, 72 h; series mostly up to 46 µM
Procedure, shortened: as §3

MKL-2 = assay: as above; details: MCC and control cell lines, CellTiter-Glo viability, 72 h; series mostly up to 46 µM
Procedure, shortened: as §3

UISO = assay: as above; details: MCC and control cell lines, CellTiter-Glo viability, 72 h; series mostly up to 46 µM
Procedure, shortened: as §3

WaGa = assay: as above; details: MCC and control cell lines, CellTiter-Glo viability, 72 h; series mostly up to 46 µM
Procedure, shortened: as §3

C33A = assay: Primary qHTS to identify gynecologic anti-cancer compounds using libraries of approved drugs and bioactive compounds (AID 1345084); details: Gynecologic cancer cell panel viability, ATPlite luminescence, 48 h; series mostly up to 57.5 µM; also: % is scaled to controls: 0 for no effect and ±100 for the full control effect; nearly all actives have a fitted effect of over 55% in size
Procedure, shortened: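 48 h compound exposure at 37 C, 5% CO2; five-point qHTS. ATPlite luminescence readout of cell ATP.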

HEK293T = assay: qHTS assay to identify novel small-molecules to repurpose for Merkel cell carcinoma treatment (AID 1296009); details: MCC and control cell lines, CellTiter-Glo viability, 72 h; also: nearly all actives have a fitted effect of over 60% in size
Procedure, shortened: as §3

NIH3T3 [4] = assay: as above; details: MCC and control cell lines, CellTiter-Glo viability, 72 h; series mostly up to 44.8 µM
Procedure, shortened: as §3

[5] = at 44.8 µM (top of the series) unless noted

Cc1cnc(C(=O)NCCc2ccc(S(=O)(=O)NC(=O)NC3CCCCC3)cc2)cn1
inactive: Potency (SC27B) | Potency (TAB109) | Potency (TAB113) | Potency (TAB165) | Potency (W2) | max response (CRL-7250) 0.493% | outcome (CRL-7250) | max response (HEK293) -14.8% | max response (HaCat [1]) 0.0058% | outcome (HaCat [1]) | max response (KB-3-1) -28.8% and 2.82% | max response (NIH3T3 [2]) 4.64% and -13.5% | outcome (HACAT [3]) | Potency (MCC-13) | Potency (MCC-26) | Potency (MKL-1) | Potency (MKL-2) | Potency (UISO) | Potency (WaGa) | Potency (C33A)

CCc1cccc2c3c([nH]c12)C(CC)(CC(=O)O)OCC3 (stereo unspecified)
inactive: max response (CRL-7250) -0.931% | max response (HEK293) 1.01% | outcome (HEK293) | max response (HaCat [1]) 2.9% | outcome (HaCat [1]) | max response (KB-3-1) -15.8% and -6.31% | max response (NIH3T3 [2]) 3.41% and -0.401% | outcome (HACAT [3]) | outcome (HEK293T; [5]) | Potency (MCC-13) | Potency (MCC-26) | Potency (MKL-1) | Potency (MKL-2) | Potency (UISO) | Potency (WaGa) | Potency (C33A)

Cc1cc(C(C)(C)C)c(O)c(C)c1CC1=NCCN1
inactive: Potency (SC27B) | Potency (TAB109) | Potency (TAB113) | Potency (TAB165) | Potency (W2) | max response (CRL-7250) 4.59% and 1.76% | outcome (CRL-7250) | max response (HEK293) -3.25% | max response (HaCat [1]) -9.17% and -0.1% | outcome (HaCat [1]) | max response (KB-3-1) 1.72% and -15.7% | max response (NIH3T3 [2]) 3.71% | outcome (NIH3T3 [2]) | outcome (HACAT [3]) | Potency (MCC-13) | Potency (MCC-26) | Potency (MKL-1) | Potency (MKL-2) | outcome (NIH3T3 [4]) | Potency (UISO) | Potency (WaGa) | Potency (C33A)
active: Potency (HEK293) 9.35 µM

CN(C)c1nc(N(C)C)nc(N(C)C)n1
inactive: Potency (SC27B) | Potency (TAB109) | Potency (TAB113) | Potency (TAB165) | Potency (W2) | max response (CRL-7250) -4.79% | outcome (CRL-7250) | max response (HEK293) -4.81% and -7.03% | max response (HaCat [1]) -7.57% and -4.4% | max response (KB-3-1) 0.844% and 0.45% | max response (NIH3T3 [2]) 1.4% and 1.9% | Potency (MCC-13) | Potency (MCC-26) | Potency (MKL-1) | Potency (MKL-2) | Potency (UISO) | Potency (WaGa) | Potency (C33A)

NCCS(=O)(=O)O
inactive: Potency (SC27B) | Potency (TAB109) | Potency (TAB113) | Potency (TAB165) | max response (CRL-7250) -1.77% and -3.17% | max response (HEK293) -1.38% | outcome (HEK293) | outcome (HaCat [1]) | max response (KB-3-1) 9.43% | max response (NIH3T3 [2]) 0.192% | outcome (NIH3T3 [2]) | outcome (HACAT [3]) | outcome (HEK293T; [5]) | Potency (MCC-13) | Potency (MCC-26) | Potency (MKL-1) | Potency (MKL-2) | outcome (NIH3T3 [4]) | Potency (UISO) | Potency (WaGa) | Potency (C33A)

CC(C)(Oc1ccc(C2CC2(Cl)Cl)cc1)C(=O)O (stereo unspecified)
inactive: Potency (SC27B) | Potency (TAB109) | Potency (TAB113) | Potency (TAB165) | Potency (W2) | max response (CRL-7250) -2.5% | outcome (CRL-7250) | max response (HEK293) -10.2% | max response (HaCat [1]) -0.292% | outcome (HaCat [1]) | outcome (KB-3-1) | outcome (NIH3T3 [2]) | outcome (HACAT [3]) | Potency (MCC-13) | Potency (MCC-26) | Potency (MKL-1) | Potency (MKL-2) | outcome (NIH3T3 [4]) | Potency (UISO) | Potency (WaGa) | Potency (C33A)

CC[N+](CC)(CC)CCOc1cccc(OCC[N+](CC)(CC)CC)c1OCC[N+](CC)(CC)CC
inactive: Potency (SC27B) | Potency (TAB109) | Potency (TAB113) | Potency (TAB165) | Potency (W2) | max response (CRL-7250) -17.1% and -8.63% | max response (HEK293) -0.136% | outcome (HEK293) | max response (HaCat [1]) -16.7% | outcome (HaCat [1]) | max response (KB-3-1) -10.5% and -5.4% | max response (NIH3T3 [2]) -12.2% | outcome (NIH3T3 [2]) | outcome (HACAT [3]) | outcome (HEK293T; [5]) | Potency (MCC-13) | Potency (MCC-26) | Potency (MKL-1) | Potency (MKL-2) | outcome (NIH3T3 [4]) | Potency (UISO) | Potency (WaGa) | Potency (C33A)

O=C1N(c2ccccc2)c2ccccc2C1(Cc1ccncc1)Cc1ccncc1
inactive: Potency (SC27B) | Potency (TAB109) | Potency (TAB113) | Potency (TAB165) | Potency (W2) | max response (CRL-7250) -6.52% and 2.8% | max response (HEK293) 2.06% | outcome (HEK293) | max response (HaCat [1]) 2.97% | outcome (HaCat [1]) | max response (KB-3-1) 0.123% | outcome (KB-3-1) | max response (NIH3T3 [2]) -1.99% and -3.96% | outcome (HACAT [3]) | outcome (HEK293T; [5]) | Potency (MCC-13) | Potency (MCC-26) | Potency (MKL-1) | Potency (MKL-2) | Potency (UISO) | Potency (WaGa) | Potency (C33A)

CCOC(=O)C(C)(C)Oc1ccc(Cl)cc1
inactive: Potency (SC27B) | Potency (TAB109) | Potency (TAB113) | Potency (TAB165) | Potency (W2) | max response (CRL-7250) 2.19% and -5.27% | max response (HEK293) 4.89% | outcome (HEK293) | outcome (HaCat [1]) | max response (KB-3-1) 9.24% and 4.33% | outcome (NIH3T3 [2]) | outcome (HACAT [3]) | outcome (HEK293T; [5]) | Potency (MCC-13) | Potency (MCC-26) | Potency (MKL-1) | Potency (MKL-2) | outcome (NIH3T3 [4]) | Potency (UISO) | Potency (WaGa) | Potency (C33A)

CC1(C)O[C@H]2CC(=O)OC[C@]23[C@H]2CC[C@@]4(C)[C@H](c5ccoc5)OC(=O)[C@H]5O[C@]54[C@]2(C)C(=O)C[C@@H]13
inactive: max response (CRL-7250) 2.33% and 4% | outcome (CRL-7250) | max response (HEK293) -8.07% | outcome (HEK293) | max response (HaCat [1]) -5.81% | outcome (HaCat [1]) | max response (KB-3-1) -3.61% and 0.55% | outcome (KB-3-1) | max response (NIH3T3 [2]) -0.469% and 1.76% | outcome (NIH3T3 [2]) | outcome (HACAT [3]) | outcome (HEK293T; at 17.4 µM (top of the series)) | outcome (HEK293T; at 44.8 µM (top of the series)) | Potency (MCC-13) | Potency (MCC-26) | Potency (MKL-1) | Potency (MKL-2) | outcome (NIH3T3 [4]) | Potency (UISO) | Potency (WaGa) | Potency (C33A)
